# Results taken from PubChem BioAssay (EPA / NIEHS).
# Inconclusive results are not listed. Calls of active or inactive are those of the source. The calls were made as follows, unless noted: active = hit-call score of the fitted dose curve at least 0.9, where 1 is the maximum; inactive = score below 0.9.
# Legend:
# [1] = CCTE_Shafer_MEA_dev_firing_rate_mean: CCTE's Neural Network Formation Assay for Mean Firing Rate, Shafer Lab (AID 2284031)
# In short: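 Spike frequency (spikes/recording length, averaged over active electrodes) was recorded on days 5, 7, 9 and 12 and collapsed to AUC; rat cortical cultures received compound continuously over 12 days of network development.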
# [2] = CCTE_Shafer_MEA_dev_active_electrodes_number: CCTE's Neural Network Formation Assay for Number of Active Electrodes, Shafer Lab (AID 2284040; active = hit-call score of the fitted dose curve at least 0.9, where 1 is the maximum)
# In short: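 Counts electrodes per well firing at least 5 spikes/min, recorded on days 5, 7, 9 and 12 in rat cortical cultures dosed continuously from plating (treatment refreshed DIV 5, 9). Value is the area under the curve over recordings, fitted downward relative to DMSO.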
# [3] = CCTE_Shafer_MEA_dev_burst_rate: CCTE's Neural Network Formation Assay for Burst Rate, Shafer Lab (AID 2284042)
# In short: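 Cells plated, treated day 0; recorded DIV 5, 7, 9, 12; fed and re-treated DIV 5, 9. Endpoint: bursts per recording time, active-electrode well mean, trapezoidal AUC, fitted in decreasing direction against DMSO baseline.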
# [4] = CCTE_Shafer_MEA_dev_bursting_electrodes_number: CCTE's Neural Network Formation Assay for Number of Bursting Electrodes, Shafer Lab (AID 2284043; active = hit-call score of the fitted dose curve at least 0.9, where 1 is the maximum)
# In short: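 Rat cortical primary neurons, 48-well MEA, 16 electrodes/well; dosing DIV 0–12, re-dosed with full media change DIV 5, 9. Recordings DIV 5/7/9/12, AxIS adaptive spike detector; bursting electrode = ≥1 burst/2 min. AUC across days; loss of signal vs DMSO.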
# [5] = CCTE_Shafer_MEA_dev_burst_duration_mean: CCTE's Neural Network Formation Assay for Mean Burst Duration, Shafer Lab (AID 2284045)
# In short: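 Rat cortical cultures, 1.5 x 10^5 cells/well with laminin drop; continuous dosing days 0–12, media plus treatment refreshed DIV 5, 9. AxIS adaptive spike detection; mean single-electrode burst duration, AUC over four recordings, negative direction vs DMSO.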
# [6] = CCTE_Shafer_MEA_dev_inter_network_spike_interval_mean: CCTE's Neural Network Formation Assay for Mean Inter-network Spike Interval, Shafer Lab (AID 2284047)
# In short: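 Rat cortical cultures, 1.5 x 10^5 cells/well on 48-well MEA plates; continuous exposure days 0–12, medium and compound refreshed DIV 5, 9. Mean time between consecutive network-spike peaks; AUC across DIV 5/7/9/12; DMSO baseline, negative fitting direction.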
# [7] = CCTE_Shafer_MEA_dev_network_spike_number: CCTE's Neural Network Formation Assay for Number of Network Spikes, Shafer Lab (AID 2284048);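 also: synchronized bursts across electrodes counted on days 5 7 9 12 and integrated as AUC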
# In short: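 Rat cortical primary cultures on 48-well MEA (16 electrodes/well); continuous exposure DIV 0–12, full medium and treatment exchange DIV 5, 9. Readout: network spike count, AxIS adaptive detection, recordings DIV 5/7/9/12 collapsed to AUC; loss-of-signal fit, DMSO baseline.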
# [8] = CCTE_Shafer_MEA_dev_network_spike_peak: CCTE's Neural Network Formation Assay for Mean Number of Electrodes in Network Spike, Shafer Lab (AID 2284049)
# In short: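 Network-spike peak electrode count from recordings on days 5, 7, 9 and 12 was combined as trapezoidal area under the curve. Rat cortical cultures were treated continuously from plating, with compound renewed at each feed (DIV 5, 9); fits versus DMSO.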
# [9] = CCTE_Shafer_MEA_dev_spike_duration_mean: CCTE's Neural Network Formation Assay for Mean Spike Duration, Shafer Lab (AID 2284051);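 also: mean network spike duration pooled as area under curve over DIV 5 to 12 recordings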
# In short: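 Readout is the average length of network spikes, clustered firing across electrodes, summed over DIV 5, 7, 9 and 12 as area under the curve. Neurons from rat cortex developed networks on MEA plates under continuous 12-day exposure.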
# [10] = CCTE_Shafer_MEA_dev_network_spike_duration_std: CCTE's Neural Network Formation Assay for Standard Deviation of Network Spike Duration, Shafer Lab (AID 2284052);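 also: area under curve of spike duration SD across recording days 5 to 12; hits are decreases in network spike duration SD versus DMSO vehicle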
# In short: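 Read-out is the trapezoidal area-under-the-curve across recordings made on days 5, 7, 9 and 12, fitted in the negative direction against DMSO baseline. Neurons were primary rat cortical cells treated from day 0, with treatment renewed at each feed.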
# [11] = CCTE_Shafer_MEA_dev_per_network_spike_spike_number_mean: CCTE's Neural Network Formation Assay for Mean Number of Spikes in a Network Spike, Shafer Lab (AID 2284053)
# In short: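 Continuous twelve-day exposure of developing rat cortical networks grown over 16 microelectrodes per well; spontaneous firing is captured at four time points, and the per-network-spike spike number is integrated over development by trapezoidal AUC.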
# [12] = CCTE_Shafer_MEA_dev_per_network_spike_spike_percent: CCTE's Neural Network Formation Assay for Percent of Spikes in a Network Spike, Shafer Lab (AID 2284054)
# In short: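 Read-out: percent of spikes falling in a 0.05 s window at network-spike peak, from spontaneous MEA recordings on days 5, 7, 9 and 12; trapezoidal AUC; loss of signal versus DMSO. Rat cortical cultures, compound present throughout.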
# [13] = CCTE_Shafer_MEA_dev_LDH: CCTE's Lactate Dehydrogenase Assay for Cytotoxicity in the Neural Network Formation Assay, Shafer Lab (AID 2284068; active = hit-call score of the fitted dose curve at least 0.9, where 1 is the maximum;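 also: exposure for twelve days from plating with re-dosing on DIV 5 and 9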)
# In short: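 Cytotoxicity companion to network-formation recordings: rat cortical neurons received compound over 12 days of development, re-dosed at DIV 5 and 9 feeds. Viability was inferred from LDH enzyme activity relative to DMSO.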
# [14] = CCTE_Shafer_MEA_dev_AB: CCTE's Alamar Blue Assay for Cytotoxicity in the Neural Network Formation Assay, Shafer Lab (AID 2284083; active = hit-call score of the fitted dose curve at least 0.9, where 1 is the maximum;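 also: resazurin reduction fluorescence as viability of cultured neurons; twelve days of exposure from plating with re-dosing on DIV 5 and 9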)
# In short: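 Fluorescent resazurin reduction serves as the viability read-out, with DMSO as negative control and baseline. Cells were primary rat cortical neurons grown on MEA plates and dosed from day 0 to day 12, treatment renewed on DIV 5 and 9.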
# [15] = CCTE_Shafer_MEA_dev_mutual_information_norm: CCTE's Neural Network Formation Assay for Mutual Information Normalization, Shafer Lab (AID 2284091)
# In short: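 Neurons from rat cortex were seeded at 1.5 x 10^5 cells/well onto PEI-coated MEAs in a laminin drop, then exposed to compound from day 0 for twelve days. Network recordings on four days gave mutual information, summarised by AUC relative to DMSO.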
# [16] = CCTE_Shafer_MEA_dev_correlation_coefficient_mean: CCTE's Neural Network Formation Assay for Mean Correlation Coefficient, Shafer Lab (AID 2284093)
# In short: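 Read-out: well-mean correlation coefficient of spike trains between electrode pairs, collapsed over four recording days as trapezoidal area-under-the-curve. Developing rat cortical neuron networks grown on MEAs received test chemical continuously from plating.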
# [17] = UKN2_HCS_IMR90_neural_migration: University of Konstanz (UKN) Leist Lab Neural Crest Cell Migration Assay in human induced IMR90 Pluripotent Stem Cells (UKN2) (AID 2284204); details: actives raise or lower the signal
# In short: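 Stopper-exclusion migration (cMINC), human iPSC-derived neural crest cells; N2-S + EGF/FGF; compound added 24 h post-stopper removal, 24 h exposure. Readout: calcein-AM/Hoechst 30 min, HCS fluorescence imaging; bidirectional fitting, DMSO baseline.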
# [18] = IUF_NPC1b_proliferation_BrdU_72hr: Leibniz Research Institute for Environmental Medicine (IUF) 72-hour Neural Progenitor Cell Bromodeoxyuridine (BrdU) Proliferation Assay (NPC1b) (AID 2284207)
# In short: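 Luminescent BrdU ELISA measured DNA synthesis during the last 16 h of a 72 h exposure of primary human neural progenitor spheres grown with EGF and FGF. Signal was fitted relative to DMSO controls.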
# [19] = IUF_NPC1a_proliferation_area_72hr: Leibniz Research Institute for Environmental Medicine (IUF) 72-hour Neural Progenitor Cell Proliferation Area Assay (NPC1a) (AID 2284208)
# In short: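 hNPC spheres (human fetal cortex, GW 16-19), one per poly-Hema U-bottom well; EGF+FGF medium; dosed day 0, no re-dosing; 72 h, 37C, 5% CO2; phase-contrast sphere area; DMSO = baseline; minus-GF = positive ctrl.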
# [20] = IUF_NPC1_viability_72hr: Viability Assessment at 72 hours in the Leibniz Research Institute for Environmental Medicine (IUF) Neural Progenitor Cell Proliferation Assay (NPC1) (AID 2284209)
# In short: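 Viability was measured by resazurin-to-resorufin fluorescence (alamar blue) after 72 h of continuous exposure without compound renewal. Each well held one hNPC sphere (gestational week 16-19 fetal cortex, 0.25-0.35 mm) cultured in EGF/FGF proliferation medium at 37C and pH 7.2-7.6.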
# [21] = CCTE_Mundy_HCI_Cortical_Synap_Neur_Matur_NeuriteSpotCountPerNeuriteLength: CCTE's Synaptogenesis and Neurite Maturation Assay in rat cortical cells for Neurite Spot Count per Neurite Length, Mundy Lab (AID 2284210)
# In short: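 Read-out: synaptophysin puncta counted along MAP2-stained neurites, normalised to neurite length, by automated high-content imaging. Rat cortical cells; AraC DIV 5; chemical dosing DIV 7; termination DIV 12. DMSO baseline.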
# [22] = CCTE_Mundy_HCI_Cortical_Synap_Neur_Matur_BPCount: CCTE's Synaptogenesis and Neurite Maturation Assay in rat cortical cells for Branch Point Count, Mundy Lab (AID 2284211)
# In short: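 HCI read-out of branch points from MAP2/synaptophysin/Hoechst immunofluorescence; rat cortical cultures, AraC DIV 5, dosing DIV 7, fixed DIV 12; fit in positive direction vs DMSO baseline.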
compound,measurement,setting,value
COP(=O)(OC)SCN1C(=O)c2ccccc2C1=O,outcome,[1],inactive
same,outcome,[2],inactive
same,outcome,[3],inactive
same,outcome,[4],inactive
same,outcome,[5],inactive
same,outcome,[6],inactive
same,outcome,[7],inactive
same,outcome,[8],inactive
same,outcome,[9],inactive
same,outcome,[10],inactive
same,outcome,[11],inactive
same,outcome,[12],inactive
same,outcome,[13],inactive
same,outcome,[14],inactive
same,outcome,[15],inactive
same,outcome,[16],inactive
same,outcome,[17],inactive
same,AC50,[18],24.8 µM (active)
same,outcome,[19],inactive
same,outcome,[20],inactive
same,outcome,[21],inactive
same,outcome,[22],inactive
